Cruzain Triton – qHTS Assay for Promiscuous and Specific Inhibitors of Cruzain (with detergent); 200,000 tested, 0.43% active; Cruzipain (Trypanosoma cruzi), P25779; Potency, µM, for inactives: max response, negative = inhibition, most hits filed as inhibitors; purified cruzain, Z-FR-AMC fluorescence, 0.01% Triton;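 further: plate controls were neutral wells for no effect and buffer without enzyme for full effect; nearly all actives have a fitted effect of over 40% in size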
Target sequence (P25779 123-467 limits assumed): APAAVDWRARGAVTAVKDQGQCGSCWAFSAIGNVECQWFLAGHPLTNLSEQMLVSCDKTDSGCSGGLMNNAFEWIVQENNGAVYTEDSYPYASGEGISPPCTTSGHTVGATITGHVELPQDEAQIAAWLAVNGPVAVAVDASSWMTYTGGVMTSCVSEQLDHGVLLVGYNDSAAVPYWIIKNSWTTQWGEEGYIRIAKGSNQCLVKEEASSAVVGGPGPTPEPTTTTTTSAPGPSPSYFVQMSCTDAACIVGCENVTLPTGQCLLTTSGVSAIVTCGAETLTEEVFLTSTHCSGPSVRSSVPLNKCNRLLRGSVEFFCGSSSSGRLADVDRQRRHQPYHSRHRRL
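15 min RT preincubation of 1.5 nM cruzain with compound, then 2 uM Z-FR-AMC added; kinetic AMC fluorescence, 60 s delta. Triton X-100 0.01%, pH 5.5.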
Cruzain inh noDet – qHTS Assay for Promiscuous and Specific Inhibitors of Cruzain (without detergent); Potency, µM, for the others: max response, negative = inhibition, most hits filed as inhibitors; 200,000 tested, 2.3% active; AID 1476, 2009; purified cruzain, Z-FR-AMC fluorescence, no detergent; Cruzipain (Trypanosoma cruzi), P25779;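 further: plate controls were enzyme without inhibitor for no effect and buffer without enzyme for full effect; nearly all actives have a fitted effect of over 40% in size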
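Purified cruzain at 1.5 nM, pre-incubated 15 min with compound at room temperature in 100 mM sodium acetate pH 5.5, 5 mM DTT, 0.00005% Triton X-100. Reaction started with 2 uM Z-FR-AMC; AMC fluorescence increase over 60 s gives rate.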
Starred values were filed as active, the others as inactive; ? = inconclusive. A selection: hits, their analogues and other compounds. The true share with any hit is near 2.5%. The call rests on the fitted dose curve; in most records, active means well fitted curve in the direction sought with a large enough effect; inconclusive means small, poorly fitted or top-dose-only effect, or another doubt; inactive means no such curve, though single readings can be large; an effect the other way counts as inactive or inconclusive. Potency means the concentration at half of the fitted maximal effect.

SMILES	Cruzain Triton	Cruzain inh noDet
COc1ccc(Cn2c(=O)c3oc4ccccc4c3n(Cc3cccc(C(F)(F)F)c3)c2=O)cc1	-1%	6%
CCN(CC)c1ccc(NC(=O)c2cc(CN3CCCC3)on2)c(C)c1	-1%	0%
COc1ccc(S(=O)(=O)c2c(Nc3ccccc3F)sc(C(=O)c3cccc(OC)c3)c2N)cc1	-1%	13µM*
Cc1ccc2sc(NC(=O)c3ccc(N4C(=O)CCC4=O)cc3)nc2c1C	2%	?
COc1ccc(C(=O)c2cnc3ccc(C)cc3c2S(=O)(=O)c2ccccc2)cc1	-4%	?
Cc1ccc(C(=O)Nc2nnc(S(=O)(=O)N(C)Cc3ccc(F)cc3)s2)cc1	-2%	?
CC(C)c1ccc(Nc2sc(C(=O)c3ccccc3)c(N)c2S(=O)(=O)c2ccccc2)cc1	0%	4µM*
CCOC(=O)c1c(NC(=O)Nc2cccc(Cl)c2)sc(C)c1C	0%	25µM*
Cc1ccc(C)c(S(=O)(=O)ON2C(=O)c3ccccc3C2=O)c1	13µM*	10µM*
O=C1NC(=Nc2ccc(Cl)cc2)/C(=C/c2ccco2)S1	-21%	5µM*
Cc1cc(-c2csc(NC(=O)c3ccccc3C(F)(F)F)n2)c(C)n1Cc1ccccc1	0%	16µM*
COc1ccccc1Nc1nc(-c2cccc(N3C(=O)c4ccccc4C3=O)c2)cs1	-3%	7.9µM*
O=C(CSc1nnc(-c2c[nH]c3ccccc23)o1)N1c2ccccc2CCc2ccccc21	1%	?
COc1ccc(-n2c(SCC(=O)N3CCc4ccccc43)nc3c([nH]c4ccccc43)c2=O)cc1	1%	8%
O=C(CSc1nnc(-c2ccc(F)cc2)c2ccccc12)Nc1ccccc1Cl	-5%	16µM*
Fc1cccc(/C=N/NC(=S)Nc2ccccc2Cl)c1	-7%	?
Cc1cccc(NC(=O)c2cn(-c3ccccc3)nc2-c2ccccc2)c1C	-6%	11%
CC(C)CCn1c(Oc2ccccc2F)nc2c1c(=O)n(C)c(=O)n2C	1%	2%
COc1cccc(NC(=S)/C(=C(\[O-])c2ccc(C)c([N+](=O)[O-])c2)[n+]2ccccc2)c1	-10%	25µM*
Cc1ccc(Cc2cnc(NC(=O)/C(C#N)=C/c3ccc(-c4ccccc4[N+](=O)[O-])o3)s2)cc1	-1%	10µM*
COc1ccc(C(=S)N2CCCCCC2)cc1	14µM*	-2%
CCCCOc1ccc(-c2nn(-c3ccccc3)cc2C2NC(=O)NC(C)=C2C(=O)OCC)cc1 (configuration not stated)	-3%	-2%
COc1cccc2sc(NC(=O)CS(=O)(=O)c3ccc(C)cc3)nc12	-2%	?
Cc1cccc(Nc2nc(Nc3cccc(C)c3)nc(N3CCOCC3)n2)c1	-9%	-2%
O=C(CSc1nc2c([nH]c3ccccc32)c(=O)n1-c1cccc(Cl)c1)N1CCc2ccccc21	1%	0%
SMILES	Cruzain Triton	Cruzain inh noDet
CCOc1ccc(-c2cc3c(=O)n(CC(=O)Nc4cc(F)ccc4C)ccn3n2)cc1	0%	-3%
CC(=C/c1ccccc1)/C=N/Nc1nc(N2CCCCC2)nc(N2CCCCC2)n1	-4%	-10%
COc1ccc2c(c1)c1nnc(SC)nc1n2C	-5%	-1%
Cc1ccc2nc(-c3ccc(NC(=O)COC(=O)c4ccc(Br)o4)cc3)sc2c1	-1%	13µM*
O=C(CSc1nnc(-c2ccc(F)cc2)c2ccccc12)Nc1ccccc1	-5%	32µM*
CCOC(=O)Cn1c(=O)n(C2CCCCC2)c2nc(-c3cccc(C)c3)nc(C(N)=O)c21	0%	-5%
CCCCC/C=C\C/C=C\C/C=C\C=C\C(=O)CCCC(=O)O	7%	-3%
N#Cc1cccc(NC(=O)N2CCC3(CC2)CCN(C(=O)c2cnccn2)CC3)c1	-4%	12%
Cc1nn(Cc2c(F)c(F)c(F)c(F)c2F)c(C)c1NC(=O)c1cccc(COc2ccc(Cl)cc2)c1	3%	-13%
CCOC(=O)c1ccccc1NC(=O)N1CCC(N2CCN(Cc3ccccc3)C(=O)C2=O)CC1	1%	19%
COc1cccc(NC(=O)c2oc3ccc(S(=O)(=O)N(C)C4CCCCC4)cc3c2C)c1	1%	?
CCCN(C(=O)c1nn(-c2ccc(OC)cc2)c(=O)c2c1c1ccccc1n2C)c1ccc(CC)cc1	-1%	9%
Cc1ccc(S(=O)(=O)/C(=C/Cl)NC(=O)c2ccccc2)cc1	22µM*	25µM*
Cc1ccc2oc3c(c(=O)c2c1)C1(C(=O)N(C)c2ccccc21)N(CCCO)C3=O (configuration not stated)	-2%	-8%
COc1cccc(C(=O)Nc2cccc(OCc3cc(=O)n4cccc(C)c4n3)c2)c1	2%	-2%
CC1(C)CCC2(C(=O)O)CC[C@]3(C)C(=CCC4[C@]5(C)CCC(O)C(C)(C)C5C(O)C[C@]43C)C2C1 (some centres not stated)	2%	-13%
Cc1ccc(NC(=S)N(Cc2cccs2)Cc2cc3cc(C)cc(C)c3[nH]c2=O)cc1	-4%	25µM*
Cc1cc(NC(=O)c2ccc3c(c2)N(Cc2cccc(Cl)c2)C(=O)c2ccccc2S3(=O)=O)ccc1Br	-1%	3.2µM*
CCCCC/C=C\C/C=C\C/C=C\CCCCCCC(=O)NCCCC(=O)O	-1%	-3%
COC(=O)c1c(C)oc2ccc(N(C(=O)Oc3ccccc3)S(=O)(=O)c3ccc(Cl)c([N+](=O)[O-])c3)cc12	-3%	7.9µM*
Cc1cc(C)cc(NCc2cc(=O)oc3cc(-c4ccccc4)c(O)cc23)c1	1%	?
COc1ccc(CNCc2c(C(=O)O)c(C)n(Cc3ccccc3C)c2C)cc1OC	-2%	13%
CCNc1ncc2nc(-c3ccc(F)cc3)c(=O)n(C[C@H]3CCCO3)c2n1	1%	20%
Cc1cccc(C(=O)NCc2nc3ccccc3n2Cc2ccccc2Cl)c1	-15%	16%
Oc1nc(Nc2cccc(Cl)c2)sc1/C=C1\C=Nc2ccccc21	-3%	?
SMILES	Cruzain Triton	Cruzain inh noDet
COc1cc(/C=C(\C#N)c2nc3ccccc3[nH]2)cc(Cl)c1OCc1ccccc1Cl	0%	10µM*
CCOC(=O)CC(=O)CSc1nc(C)cc(C)c1C#N	3%	4%
Cc1ccccc1NC(=O)COC(=O)CNC(=O)c1sc2ccccc2c1Cl	7.9µM*	3.2µM*
Cc1ccc(CNC(=O)CCn2cnc3ccccc3c2=O)cc1	-1%	11%
COc1cccc(-c2csc(N3CCN(C(=S)Nc4ccccc4)CC3)n2)c1	4%	?
O=C(/C(=C(\[O-])c1ccccc1)[n+]1ccc2ccccc2c1)c1ccccc1	-2%	?
O=c1c2ccccc2c(-c2ccccc2)nn1-c1cc(Cl)ccc1[N+](=O)[O-]	-1%	?
N#CC(C(=O)Nc1ccccc1)=C1Nc2ccccc2N1	-4%	-8%
COc1cccc(-c2ccc3ncnc(NCc4cnc(C)cn4)c3c2)c1	-3%	1%
CC(C)(C)c1ccc(C(=O)NC(Cc2c[nH]c3ccccc23)C(=O)OCC(=O)c2ccc(Cl)cc2)cc1 (configuration not stated)	-4%	25µM*
Cc1nn(-c2ccccc2)c(C)c1/C=N/NC(=O)CSc1nnc(SCc2cccc3ccccc23)s1	-4%	4µM*
COc1ccc(N2CCC(CNC(=S)Nc3cccc(C)c3)C2)cc1 (configuration not stated)	-6%	-28%
O=C1CC(c2ccc(Br)cc2)c2c(c3ccccc3oc2=O)O1 (configuration not stated)	-5%	-18%
